A selection: hits, their analogues and other compounds. The true share with any hit is near 1.6%.
KCNQ2 block: KCNQ2 (rat) channel inhibition | CHO-K1 KCNQ2, FluxOR thallium flux, 20 min; hits give low values | B-score at 10 µM | actives 1.1% (n = 310,000) | AID 2156;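 active = fluorescence ratio B-score at most minus 3 library SDs, with starting brightness B-score within 2 library SDs, cut at about -5.5 in these data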
KCNQ2 pot: KCNQ2 (rat) channel potentiation | B-score at 10 µM | AID 2239 | CHO-K1 KCNQ2, FluxOR thallium flux fluorescence; hits give high values | actives 0.54% (n = 310,000) | O88943;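 active = fluorescence ratio B-score at least 3 SD of library B-scores, with initial fluorescence B-score within 3 of them, cut at about 5.3 in these data; same plate scores as AID 2156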;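 also: B-score of peak minus minimum over baseline fluorescence ratio after K+ and Tl+ stimulus; positive B-score means potentiation of KCNQ2 with more thallium influx and brighter signal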
Kir21 confirm: confirmation of mouse Kir2.1 potassium channel inhibitors; Tl flux remaining, % of negative control (hits give low values), % at 10 µM; shares compounds with KCNQ2 pot; actives 41% (n = 2,300); Kir2.1-expressing cells, FluxOR thallium flux fluorescence; hits give low values;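 active = Primary-screen hit whose thallium flux fell at least 3 control SD below untreated wells in both duplicates, with normal baseline fluorescence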
Target sequence (P35561 whole entry, looked up): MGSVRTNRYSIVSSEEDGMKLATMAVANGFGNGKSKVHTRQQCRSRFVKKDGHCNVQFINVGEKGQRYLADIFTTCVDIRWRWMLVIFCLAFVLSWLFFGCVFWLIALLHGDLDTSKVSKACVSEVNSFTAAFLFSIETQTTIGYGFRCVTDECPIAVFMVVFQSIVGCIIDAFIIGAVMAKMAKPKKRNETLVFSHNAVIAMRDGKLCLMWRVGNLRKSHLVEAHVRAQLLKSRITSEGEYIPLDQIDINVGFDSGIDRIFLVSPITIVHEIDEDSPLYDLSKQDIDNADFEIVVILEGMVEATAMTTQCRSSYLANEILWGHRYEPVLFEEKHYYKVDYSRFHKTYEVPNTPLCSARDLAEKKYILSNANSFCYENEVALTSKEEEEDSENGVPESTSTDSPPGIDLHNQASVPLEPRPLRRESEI
HEK293 ctr: counter-screen for Kir2.1 inhibitors: effect in parental HEK293 cells | shares compounds with KCNQ2 pot | FluxOR thallium flux fluorescence; 0% = unstimulated blank wells | FluxOR signal as % of negative control (100 = no effect), % at 10 µM | actives 19% (n = 2,300) | AID 2105;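 active = dye signal at least 3 control SD above or below untreated wells in both duplicates, raw fluorescence within 3, either direction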;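 also: percent is based on the flux ratio of peak minus minimum fluorescence over baseline F0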
CHO-K1 Tl ctr: counter-screen for KCNQ2 potentiators: effect in parental CHO-K1 cells; actives 43% (n = 1,200); activity increase over 3SD of controls, % at 10 µM; FluxOR thallium flux fluorescence; zero = vehicle mean+3SD, 100% = vehicle-minus-blank window; AID 2282; shares compounds with KCNQ2 pot;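 active = signal rise of at least 3 SD above the untreated control mean, in both duplicate wells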;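 also: counter screen of KCNQ2 potentiator hits so any rise reflects channel-independent effects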
KCNQ1 pot spec: human KCNQ1 counter-target activity of KCNQ2 potentiators | shares compounds with KCNQ2 pot | CHO KCNQ1 stable, FluxOR thallium flux fluorescence; beyond 3SD, as % of vehicle-control signal | activation over 3SD threshold, % at 10 µM | actives 28% (n = 1,200) | AID 2283;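 active = fluorescence ratio rise of at least 3 SD of vehicle wells above their mean, in both replicate wells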
KCNQ2 pot confirm: rat KCNQ2 channel potentiator confirmation; shares compounds with KCNQ2 pot; CHO-KCNQ2 cells, FluxOR thallium flux fluorescence; potentiation, less the hit threshold, % at 10 µM; actives 68% (n = 1,200); AID 2287;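 active = fluorescence ratio rising 3 SD or more over the vehicle control mean in both replicates, plus primary screen hit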;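 also: peak minus minimum thallium fluorescence divided by baseline after K/Tl stimulus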
Kir2-1 sel: tests whether KCNQ2 potentiators also affect mouse Kir2.1; shares compounds with KCNQ2 pot; HEK293 Kir2.1, FluxOR thallium flux fluorescence; activity over 3SD threshold, % at 10 µM; actives 2% (n = 1,200);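 active = fluorescence ratio rise of at least 3 SD above the vehicle-control mean, seen in both replicates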
KCNQ2 W236L pot: potentiates the retigabine-insensitive rat KCNQ2 W236L mutant channel; current increase over 3SD of negative controls (%), hits give high values, % at 25 µM; CHO KCNQ2-W236L, automated patch clamp current; actives 10% (n = 940); shares compounds with KCNQ2 pot;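 active = current increase at least 3 SD of the untreated controls above them in both duplicate recordings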
Of the large screens only hits and unclear results are named; the others gave an inactive call (follow-up assays come after a bar, where shown).

Cc1cccc(OCC(=O)Nc2c3c(nn2C(C)(C)C)CS(=O)(=O)C3)c1	none (no result: KCNQ2 pot)
CCC(=NCc1ccco1)c1c(C(F)(F)F)[nH]n(-c2nc3ccccc3s2)c1=O	KCNQ2 pot 7.8 | Kir21 confirm inactive | HEK293 ctr inactive | CHO-K1 Tl ctr inactive | KCNQ1 pot spec inactive | KCNQ2 pot confirm inactive | Kir2-1 sel inactive
Cc1cc(=O)n2nc(N3CCC(C(=O)NCc4cccc(Cl)c4)CC3)sc2n1	none
CC(Cc1ccc(O)c(O)c1)C(C)Cc1ccc(O)c(O)c1 (stereo not given)	none (no result: KCNQ2 pot) | Kir21 confirm 18% | HEK293 ctr 56%
COc1ccc(S(=O)(=O)Nc2c(O)ccc3ccccc23)cc1OC	KCNQ2 pot 8.01 | Kir21 confirm inactive | HEK293 ctr inactive | CHO-K1 Tl ctr 28.6 | KCNQ1 pot spec 1.9 | KCNQ2 pot confirm 23.1 | Kir2-1 sel inactive | KCNQ2 W236L pot inactive
COc1ccc(CN2CCC(C(=O)c3ccc(Cl)cc3)CC2)cc1	none | Kir21 confirm 20% | HEK293 ctr inactive
O=C(CNCc1ccccc1)Nc1ccccc1-c1ccccc1	none (no result: KCNQ2 pot)
Cc1ccc(-c2noc(CN(C(=O)CCCN3C(=O)c4ccccc4C3=O)C(C)C)n2)cc1	none (no result: KCNQ2 pot)
COC(=O)/C(=C\c1cc(OC)c(OC)c(OC)c1)c1nc2ccccc2[nH]1	none (no result: KCNQ2 pot)
O=C(Nc1ccccc1F)c1cc(S(=O)(=O)N2CCOCC2)cs1	none (no result: KCNQ2 pot)
Cc1ccc(Nc2nc(-c3cccs3)cs2)nc1	none | Kir21 confirm inactive | HEK293 ctr inactive
CCOc1ccc(CCNC(=O)CSc2n[nH]c(N)n2)cc1OCC	none
Cc1cc(C)cc(C(=O)NCC(=O)OCC(=O)Nc2cccnc2Cl)c1	none
CC(=O)C1=C(C)NC(SCC(=O)c2ccc(C)cc2)=C(C#N)C1c1ccco1 (stereo not given)	KCNQ2 pot 12 | Kir21 confirm inactive | HEK293 ctr inactive | CHO-K1 Tl ctr inactive | KCNQ1 pot spec inactive | KCNQ2 pot confirm inactive | Kir2-1 sel inactive
C/C(=N\NC(=O)c1ccc(Cl)c(Cl)c1)c1ccccn1	none (no result: KCNQ2 pot)
O=C(/C=C/c1ccc(Cl)cc1)N1CCN(c2c(Cl)cccc2[N+](=O)[O-])CC1	none (no result: KCNQ2 pot)
COc1ccc(S(=O)(=O)NCC(=O)N(CC(=O)NCc2ccco2)Cc2ccc(F)cc2)cc1	none
O=C1NC2(Nc3ccccc31)C(=O)Nc1ccccc12 (stereo not given)	none
O=C(O)COc1ccc(=O)n(-c2ccccc2)n1	none
CCN(CC(=O)Nc1c(F)cccc1F)C(=O)CCN1C(=O)C2CCCCC2C1=O (stereo not given)	none (no result: KCNQ2 pot)
CCn1cc(C(=O)O)c(=O)c2cnc(N3CCN(C(=S)NC(=O)c4ccc(Cl)cc4)CC3)nc21	none
c1coc(CN=C2NC(=NCc3ccco3)c3ccccc32)c1	none (no result: KCNQ2 pot) | Kir21 confirm 35% | HEK293 ctr inactive
Cc1ccc(C)c(N(C)C(=O)CCS(=O)(=O)c2cccc3nonc23)c1	none (no result: KCNQ2 pot)
CCOc1cccc(NC(=O)C2CC(=O)N(C)C(=Nc3cccc(F)c3)S2)c1 (stereo not given)	KCNQ2 pot 6.47 | Kir21 confirm inactive | HEK293 ctr inactive | CHO-K1 Tl ctr inactive | KCNQ1 pot spec inactive | KCNQ2 pot confirm inactive | Kir2-1 sel inactive
CCn1c(CCNC(=O)c2ccc(OC)cc2)nnc1SCc1ccc(Cl)c(Cl)c1	none (no result: KCNQ2 pot) | Kir21 confirm 67% | HEK293 ctr inactive
O=C(O)CN1C(=O)C(=O)N(Cc2ccccc2F)C1=O	none
N#Cc1ccccc1NC(=O)CSC1=Nc2ccccc2C2CC=NN12 (stereo not given)	none (no result: KCNQ2 pot)
COc1cc(NC(=O)C(c2ccccc2)c2ccccc2)c(C(=O)O)cc1OC	none
Cc1ccc(Cl)cc1N(CC(=O)NC1CCCC1)C(=O)c1csnn1	none
CCN1CCN(c2oc(COc3ccc(-c4ccccc4)cc3)nc2C#N)CC1	none (no result: KCNQ2 pot)
N#Cc1cccc(NC(=O)CNc2cccc(S(=O)(=O)N3CCCCC3)c2)c1	none (no result: KCNQ2 pot)
Cc1noc(C)c1CSc1nc2ccccc2n1CCc1ccccc1	KCNQ2 block -6 | Kir21 confirm 66% | HEK293 ctr inactive
CCn1ncc(CNC(=O)C2(C)CC2(Cl)Cl)c1C (stereo not given)	none
Cc1[nH]n(-c2ccccc2)c(=O)c1N=Nc1nccs1	KCNQ2 pot 15.5 | Kir21 confirm inactive | HEK293 ctr 550.5% | CHO-K1 Tl ctr inactive | KCNQ1 pot spec 16.4 | KCNQ2 pot confirm 91.0 | Kir2-1 sel 17.9 | KCNQ2 W236L pot inactive
O=C(Nc1n[nH]c(=S)s1)c1ccc2ccccc2c1	KCNQ2 pot 6.5 | Kir21 confirm inactive | HEK293 ctr 222% | CHO-K1 Tl ctr inactive | KCNQ1 pot spec 16 | KCNQ2 pot confirm 8.2 | Kir2-1 sel inactive | KCNQ2 W236L pot 18%
O=C(N1CCN(c2cccc(Cl)c2)CC1)C1(S(=O)(=O)c2ccc(Cl)cc2)CC1	none (no result: KCNQ2 pot)
COC(=O)[C@]1(CC(C)C)N[C@H](c2ccc(-c3ccc(F)cc3)c(OC)c2)[C@@H]2C(=O)N(C)C(=O)[C@@H]21	none (no result: KCNQ2 pot)
CC(CCc1ccc(O)cc1)NC1c2ccccc2-c2ccccc21 (stereo not given)	none | Kir21 confirm 33% | HEK293 ctr inactive
O=C(Cc1ccc(F)cc1)Nc1cccc(-c2cn3c(n2)SCC3)c1	KCNQ2 pot 10 | Kir21 confirm inactive | HEK293 ctr inactive | CHO-K1 Tl ctr inactive | KCNQ1 pot spec inactive | KCNQ2 pot confirm inactive | Kir2-1 sel inactive
CCOC(=O)CSc1nnc([C@H](Cc2ccccc2)NC(=O)OC(C)(C)C)o1	none (no result: KCNQ2 pot)
Cc1cc(C(=O)Cn2c(CO)nc3ccccc32)c(C)n1C	none
CCCNS(=O)(=O)c1cc(CN2C(=O)c3cccnc3C2=O)ccc1OC	none
O=C(O)CC(Cc1ccccc1)c1ccc2c(c1)OCO2 (stereo not given)	none (no result: KCNQ2 pot)
CCn1c2ccccc2c2cc(Nc3cc(C)nc4ncnn34)ccc21	none | Kir21 confirm 67.0% | HEK293 ctr inactive
CCn1c(SC(C)C(=O)O)nc2sc3c(c2c1=O)CCC3 (stereo not given)	KCNQ2 pot 8.7 | Kir21 confirm inactive | HEK293 ctr 205.0% | CHO-K1 Tl ctr 5.3 | KCNQ1 pot spec inactive | KCNQ2 pot confirm 0.7 | Kir2-1 sel inactive | KCNQ2 W236L pot inactive
CCOC(=O)C1(CC2CCCCO2)CCN(Cc2cc3ccccc3[nH]2)CC1 (stereo not given)	KCNQ2 pot 8.45 | CHO-K1 Tl ctr inactive | KCNQ1 pot spec inactive | KCNQ2 pot confirm inactive | Kir2-1 sel inactive
CCc1ccc(C(=O)COC(=O)c2cncc(Br)c2)cc1	none
CCCCCC[C@@H]([C@@H](C)O)n1cnc2c(N)ncnc21	none

Compound activity deposited in PubChem BioAssay by Johns Hopkins Ion Channel Center.
